Results as given in PubChem BioAssay AID1159580 (chemical genetic matrix, 2015).
Values joined by “and” are separate entries in the source; they are usually repeats but may differ in a detail not shown here. Identical values can stand only once. About 2,000 (36%) of roughly 5,500 compounds were called active. Another 18% or so got no clear call; they are omitted. Cut-off read from the data, not from the text of the source: active = normalized growth mostly below about 0.91 (no sharp cut-off); inconclusive = no clear call, values can overlap the other calls; inactive = mostly above about 0.92. Some of the results follow. The source holds several records for some structures; these can differ, active in one and inactive in another.

Assay: chemical genetic growth profiling, strain panel (AID 1159580);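 note: tested at 20 µM; growth read once vehicle control cultures reached saturation at 30 °C; 1 = growth at the plate median or of vehicle wells; lower values mean less growth of the strain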
Details: growth OD
[1] = S. cerevisiae deletion strains, locus YAL040C, strain CLN3, stronger effect = lower value
[2] = S. cerevisiae deletion strains, locus YCL061C, strain MRC1 (second series), stronger effect = lower value
[3] = S. cerevisiae deletion strains, locus YDR150W, strain NUM1, stronger effect = lower value
[4] = S. cerevisiae deletion strains, locus YDR363W, strain ESC2, stronger effect = lower value
[5] = S. cerevisiae deletion strains, locus YER002W, strain NOP16, stronger effect = lower value
[6] = S. cerevisiae deletion strains, locus YGR229C, strain SMI1, stronger effect = lower value
[7] = S. cerevisiae deletion strains, locus YHR030C, strain SLT2, stronger effect = lower value
[8] = S. cerevisiae deletion strains, locus YJL095W, strain BCK1, stronger effect = lower value
[9] = S. cerevisiae deletion strains, locus YJR075W, strain HOC1, stronger effect = lower value
[10] = S. cerevisiae deletion strains, locus YMR263W, strain SAP30, stronger effect = lower value
[11] = S. cerevisiae deletion strains, locus YNL153C, strain GIM3, stronger effect = lower value
[12] = S. cerevisiae deletion strains, locus YNL175C, strain NOP13, stronger effect = lower value
[13] = S. cerevisiae deletion strains, locus YNL197C, strain WHI3, stronger effect = lower value
[14] = S. cerevisiae deletion strains, locus YNL224C, strain SQS1, stronger effect = lower value
[15] = S. cerevisiae deletion strains, locus YNL322C, strain KRE1, stronger effect = lower value
[16] = S. cerevisiae deletion strains, locus YOR083W, strain WHI5 (second series), stronger effect = lower value
[17] = S. cerevisiae deletion strains, locus YPL055C, strain LGE1, stronger effect = lower value
[18] = S. cerevisiae deletion strains, locus YPL241C, strain CIN2, stronger effect = lower value

Measured: normalized growth

CCCCCCCCCCCCCCCCCC(=O)OC(CC(=O)O)C[N+](C)(C)C (configuration not stated)
1 (inactive) and 0.232 (active): [10]
1.03 (inactive) and 0.297 (active): S. cerevisiae deletion strains, locus YMR307W, strain GAS1, stronger effect = lower value
active: S. cerevisiae deletion strains, locus YAL013W, strain DEP1, stronger effect = lower value 0.117 | [1] 0.47 | S. cerevisiae deletion strains, locus YBR021W, strain FUR4, stronger effect = lower value 0.0953 | S. cerevisiae deletion strains, locus YCL029C, strain bik1, stronger effect = lower value 0.316 | S. cerevisiae deletion strains, locus YDL035C, strain GPR1, stronger effect = lower value 0.283 | S. cerevisiae deletion strains, locus YDL074C, strain BRE1, stronger effect = lower value 0.238 | S. cerevisiae deletion strains, locus YDL101C, strain DUN1, stronger effect = lower value 0.374 | S. cerevisiae deletion strains, locus YDL134C, strain PPH21, stronger effect = lower value 0.142 | S. cerevisiae deletion strains, locus YDL185W, strain tfp1, stronger effect = lower value 0.0578 | S. cerevisiae deletion strains, locus YDL192W, strain arf1, stronger effect = lower value 0.917 | S. cerevisiae deletion strains, locus YDR101C, strain arx1, stronger effect = lower value 0.679 | [3] 0.583 | S. cerevisiae deletion strains, locus YDR162C, strain NBP2, stronger effect = lower value 0.0806 | S. cerevisiae deletion strains, locus YDR318W, strain mcm21, stronger effect = lower value 0.348 | S. cerevisiae deletion strains, locus YDR388W, stronger effect = lower value 0.0585 | S. cerevisiae deletion strains, locus YDR502C, strain sam2, stronger effect = lower value 0.619 | S. cerevisiae deletion strains, locus YEL061C, strain CIN8, stronger effect = lower value 0.44 | S. cerevisiae deletion strains, locus YER110C, stronger effect = lower value 0.156 | S. cerevisiae deletion strains, locus YER155C, strain BEM2, stronger effect = lower value 0.274 | S. cerevisiae deletion strains, locus YER167W, strain BCK2, stronger effect = lower value 0.214 | S. cerevisiae deletion strains, locus YGL078C, strain dbp3, stronger effect = lower value 0.62 | S. cerevisiae deletion strains, locus YGL086W, strain mad1, stronger effect = lower value 0.23 | S. cerevisiae deletion strains, locus YGL248W, strain PDE1, stronger effect = lower value 0.153 | S. cerevisiae deletion strains, locus YGR135W, strain pre9, stronger effect = lower value 0.185 | [6] 0.797 and 0.0756 | S. cerevisiae deletion strains, locus YGR252W, strain gcn5, stronger effect = lower value 0.155 | [7] 0.109 | S. cerevisiae deletion strains, locus YHR079C, strain IRE1 (second series), stronger effect = lower value 0.585 | S. cerevisiae deletion strains, locus YHR094C, strain hxt1, stronger effect = lower value 0.608 | S. cerevisiae deletion strains, locus YHR129C, strain ARP1, stronger effect = lower value 0.637 | S. cerevisiae deletion strains, locus YHR200W, strain rpn10, stronger effect = lower value 0.871 | S. cerevisiae deletion strains, locus YIL066C, strain RNR3, stronger effect = lower value 0.0537 | S. cerevisiae deletion strains, locus YIL073C, strain SPO22, stronger effect = lower value 0.108 | S. cerevisiae deletion strains, locus YIL125W, strain kgd1, stronger effect = lower value 0.59 | S. cerevisiae deletion strains, locus YIR030C, strain dcg1, stronger effect = lower value 0.587 | [8] 0.0851 | S. cerevisiae deletion strains, locus YJL187C, strain SWE1 (second series), stronger effect = lower value 0.571 | S. cerevisiae deletion strains, locus YJR043C, strain POL32, stronger effect = lower value 0.567 | [9] 0.146 | S. cerevisiae deletion strains, locus YKL009W, strain mrt4, stronger effect = lower value 0.504 | S. cerevisiae deletion strains, locus YKL085W, strain MDH1 (second series), stronger effect = lower value 0.56 | S. cerevisiae deletion strains, locus YKL085W, strain MDH1, stronger effect = lower value 0.56 | S. cerevisiae deletion strains, locus YKL190W, strain CNB1, stronger effect = lower value 0.0864 | S. cerevisiae deletion strains, locus YKR001C, strain vps1, stronger effect = lower value 0.89 | S. cerevisiae deletion strains, locus YLR058C, strain SHM2, stronger effect = lower value 0.598 | S. cerevisiae deletion strains, locus YLR102C, strain apc9, stronger effect = lower value 0.848 | S. cerevisiae deletion strains, locus YLR268W, strain sec22, stronger effect = lower value 0.168 | S. cerevisiae deletion strains, locus YLR330W, strain CHS5, stronger effect = lower value 0.0585 | S. cerevisiae deletion strains, locus YLR342W, strain FKS1 (second series), stronger effect = lower value 0.102 | S. cerevisiae deletion strains, locus YLR371W, strain rom2, stronger effect = lower value 0.9 | S. cerevisiae deletion strains, locus YLR418C, strain cdc73, stronger effect = lower value 0.101 | S. cerevisiae deletion strains, locus YML016C, strain PPZ1, stronger effect = lower value 0.229 | S. cerevisiae deletion strains, locus YML032C, strain rad52, stronger effect = lower value 0.499 | S. cerevisiae deletion strains, locus YML124C, strain tub3, stronger effect = lower value 0.88 | S. cerevisiae deletion strains, locus YMR078C, strain ctf18, stronger effect = lower value 0.392 | S. cerevisiae deletion strains, locus YMR223W, strain ubp8, stronger effect = lower value 0.406 | S. cerevisiae deletion strains, locus YNL067W, strain RPL9B, stronger effect = lower value 0.698 | S. cerevisiae deletion strains, locus YNL128W, strain TEP1, stronger effect = lower value 0.752 | [11] 0.281 | [12] 0.249 | [13] 0.736 | [14] 0.391 | S. cerevisiae deletion strains, locus YNL233W, strain BNI4, stronger effect = lower value 0.136 | S. cerevisiae deletion strains, locus YNL250W, strain rad50, stronger effect = lower value 0.69 | S. cerevisiae deletion strains, locus YNL271C, strain bni1, stronger effect = lower value 0.736 | S. cerevisiae deletion strains, locus YNL298W, strain CLA4, stronger effect = lower value 0.192 | S. cerevisiae deletion strains, locus YNL307C, strain MCK1, stronger effect = lower value 0.0704 | S. cerevisiae deletion strains, locus YOL006C, strain TOP1, stronger effect = lower value 0.101 | S. cerevisiae deletion strains, locus YOL147C, strain pex11, stronger effect = lower value 0.118 | [16] 0.102 | S. cerevisiae deletion strains, locus YOR136W, strain idh2, stronger effect = lower value 0.773 | S. cerevisiae deletion strains, locus YOR144C, strain elg1, stronger effect = lower value 0.569 | S. cerevisiae deletion strains, locus YOR184W, strain ser1, stronger effect = lower value 0.0857 | S. cerevisiae deletion strains, locus YOR316C, strain cot1, stronger effect = lower value 0.582 | S. cerevisiae deletion strains, locus YPR119W, strain clb2, stronger effect = lower value 0.796 | S. cerevisiae deletion strains, locus YPR163C, strain tif3, stronger effect = lower value 0.0804 | S. cerevisiae deletion strains, locus YPR167C, strain met16, stronger effect = lower value 0.587 | S. cerevisiae deletion strains, strain wtn01, stronger effect = lower value 0.303 | S. cerevisiae strains, strain wild type, stronger effect = lower value 0.51
0.983 (inactive) and 0.182 (active): [15]
0.892 (inactive) and 0.209 (active): [17]
inactive: S. cerevisiae deletion strains, locus YBR229C, strain ROT2, stronger effect = lower value 1.03 | [2] 0.991 | [4] 0.985 | [5] 1.01 | S. cerevisiae deletion strains, locus YJL134W, strain LCB3, stronger effect = lower value 1.01 | S. cerevisiae deletion strains, locus YJL168C, strain set2, stronger effect = lower value 0.956 | S. cerevisiae deletion strains, locus YKL068W, stronger effect = lower value 1 | S. cerevisiae deletion strains, locus YLR039C, strain RIC1, stronger effect = lower value 1.1 | S. cerevisiae deletion strains, locus YLR262C, strain YPT6, stronger effect = lower value 1.09 | S. cerevisiae deletion strains, locus YNR052C, strain pop2, stronger effect = lower value 0.961 | S. cerevisiae deletion strains, locus YOR061W, strain CKA2, stronger effect = lower value 0.949 | S. cerevisiae deletion strains, locus YOR069W, strain VPS5, stronger effect = lower value 1 | S. cerevisiae deletion strains, locus YPR141C, strain kar3, stronger effect = lower value 1.05
0.976 (inactive) and 0.122 (active): S. cerevisiae deletion strains, locus YGR078C, strain PAC10, stronger effect = lower value
0.96 (inactive) and 0.778 (active): [18]

CCC(=O)O[C@H](CC(=O)O)C[N+](C)(C)C
inactive: [7] 1.02 | S. cerevisiae deletion strains, locus YHR079C, strain IRE1, stronger effect = lower value 1.05 | [8] 1.05 | S. cerevisiae deletion strains, locus YJR066W, strain TOR1, stronger effect = lower value 0.967 | S. cerevisiae deletion strains, locus YLR113W, strain HOG1, stronger effect = lower value 1.02 | S. cerevisiae deletion strains, locus YNL183C, strain NPR1, stronger effect = lower value 0.988 | S. cerevisiae deletion strains, locus YOR231W, strain MKK1, stronger effect = lower value 1.04 | S. cerevisiae deletion strains, locus YPL256C, strain CLN2, stronger effect = lower value 1.04

CCCCCCCCCCCCCCCC(=O)OC(CC(=O)O)C[N+](C)(C)C (configuration not stated)
active: [2] 0.492 | [3] 0.56 | [4] 0.784 | [5] 0.424 | [6] 0.0686 | [9] 0.724 | [10] 0.584 | [11] 0.0876 | [12] 0.0754 | [13] 0.0681 | [14] 0.0761 | [15] 0.354 | [16] 0.0749 | [17] 0.383
inactive: [1] 1.07 | [18] 0.976
